In all, about 53,000 sequences went through this assay and about 3,700 (7%) were called active.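 The calls were made as follows: active = gene knockdowns whose robust z-score for IL-1 alpha signal is at least 2 or at most -2, so actives lie on both sides; inactive = the rest.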 Many of the other results were omitted from the sample, so actives are more common in it than they were.

Results on 108 sequences are retold here after PubChem BioAssay AID1508600 (Functional Genomics Laboratory (NCATS/FGL), 2020).

This test is described as follows: Components of the Cytosolic LPS Sensing Pathway: Gene Identification via Genome-wide siRNA Screen.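 Also: robust z of the log signal after scaling to non-targeting control siRNA wells of the plate.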 Conditions: RAW264.7 macrophages, IL-1a HTRF, actives lie on both sides, screened at 100 nM (by protocol), cells primed 5 h with Pam3CSK4 first. The essentials: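 Three distinct siRNAs per gene were tested singly at 100 nM in RAW264.7 macrophages. Following Pam3CSK4 priming and 24 hour LipidA transfection, IL-1a secretion was read by HTRF.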
Turning to CCACCUAUUACAUGAUCUUTT against Rnf32, the z-score is -0.23 (inactive).

As to GCUACAGCUAUAUCGCUAUTT against Cnot8, the z-score was 0.625 (inactive).

In the case of CGAUUUCCCAAGUUAUUACTT against Nxf1, the z-score is -2.26 (active).

Turning to GGAAGUUAGCUCCUAAAUATT against Pirt, the z-score was -0.383 (inactive).

With GGAGAAGCUGCUGGCAGAATT against Trub1, the z-score is -1.15 (inactive).

Take CGACAGUUACUUGCCCAGATT against Rasgrp3: the z-score was -1.36 (inactive).

Consider GCGAUUGAUGAAUUUCGACTT against Atp9b, for which the z-score is 0.616 (inactive).

Take GCUCAAUGUGACAGUGGUGTT against Elane: the z-score was 0.38 (inactive).

As for CCUAUCAUAACGGUGAUAATT against Ddb1, the z-score is -0.423 (inactive).

For GCUGUAUCCAGCUUUUCGGTT against Tcf3, the z-score is -0.43 (inactive).

As to GGAAUGCAAUGACAAAUGATT against Kank3, the z-score is 0.198 (inactive).

As to GGGUAGAAUGUGUGUGUCUTT against Abhd15, the z-score was -2.52 (active).

As to GGUCAUUCACGUCUGCGUUTT against Kcnj8, the z-score was -0.292 (inactive).

On to GGCCAUCUAAUGACCUUCATT against Madd, for which the z-score is -2.7 (active).

Turning to GCAUAGCAGGAAGGCCUUGTT against Htr6, the z-score is 0.183 (inactive).

Regarding GGAAGUUGAAUACAUUGUCTT against Arntl, the z-score is 0.127 (inactive).

On to GCACAAGCGAAGAAGUUUGTT against Ube2i, for which the z-score was -0.0933 (inactive).

For the sequence GGACAUUGCUAACUGCCUUTT against Snx16, the z-score is 2.37 (active).

As for GCACAGCUAAACUUAACUATT against Taz, the z-score was 0.711 (inactive).

With GGAAACCCAAUAUCAAACUTT against Rnf138, the z-score is 0.252 (inactive).

GGGAAUAAAAAGGAUCACUTT against Rab39: the z-score was 1.27 (inactive).

For the sequence CCACUUACAUGUCAGAUUATT against Slc30a6, the z-score was 1.09 (inactive).

Consider GGAAGAGAGCAGAAAGAAGTT against Trim35, for which the z-score was -0.135 (inactive).

Regarding GGCCAUUUCUAUGAAAUUATT against Olfr1016, the z-score is -2 (active).

On to “GGCCUUGUACUUACACAAGTT against Rspo1”, for which the z-score is 0.398 (inactive).

On to GGAGAGUAUCUGAAGUUUCTT against Jak2, for which the z-score is 1.8 (inactive).

As for GCGUAAGCAGCAAGAUGGATT against Ash2l, the z-score was 1.21 (inactive).

Regarding “GGACACAAAUGACAUCAACTT against Sirpa”, the z-score is 2.13 (active).

In the case of GGCACAAGUCCAUGUUGUUTT against Emg1, the z-score was -0.161 (inactive).

With GCAACGAGUGUGUUUUCUGTT against Spink10, the z-score is 2.25 (active).

As for GGAAGAGAGCCUCUGCCAATT against Ccnb2, the z-score was 2.28 (active).

For the sequence GGAAAAGAUAGAGUUACUUTT against Lrif1, the z-score is 0.484 (inactive).

For the sequence GGUCAUUUGUUUUCAGGGATT against Tfdp2, the z-score is 3.07 (active).

Take CCGCCUCGUACAUGAUAUUTT against Mrgpra2b: the z-score is 0.653 (inactive).

Turning to CCUGCUCUAGAGAAGAAGUTT against Naxe, the z-score is 0.879 (inactive).

Take GGACAUGUGGAAAUGGAUATT against Arhgap4: the z-score is 1.97 (inactive).

For GCACUAAUACUAACCAUGGTT against Rhox12, the z-score was 0.788 (inactive).

With CGUGCCUGCUCAAUUAAUUTT against 1700067P10Rik, the z-score was 2.46 (active).

In the case of GGCAUCUUUUGAAACAAUATT against Ubxn8, the z-score is -1.04 (inactive).

With GCUUGGUAAAAUGAAAGUCTT against Klhl12, the z-score is 0.22 (inactive).

Turning to GGUCUUAGAUAAUGUUAGATT against Gpr26, the z-score is 0.718 (inactive).

As for GGACAGACCACACUUCAUGTT against Foxp3, the z-score is -0.494 (inactive).

With GGCCAUCAGAGCUACACUUTT against Gpa33, the z-score is 0.806 (inactive).

Regarding GGUUUCUUGCCAAGAAAUUTT against Asic5, the z-score is -0.359 (inactive).

Take GCGAGGUGUCUCUAUCAACTT against Mrpl11: the z-score is 3.37 (active).

For GGAGUUAAACAAACAGAGUTT against Psma6, the z-score is -0.855 (inactive).

Consider GGCAUGGACAUUGAUGACATT against Dnajb1, for which the z-score was -0.834 (inactive).

For GGUGAUUCAACUCACUUGUTT against Olfr1353, the z-score is -1.33 (inactive).

On to CCAUAUUGGCAAUCUCUAGTT against Khdc1a, for which the z-score is 2.15 (active).

On to GGUCUUCGAAACACAGCUGTT against Exoc3l2, for which the z-score was -0.402 (inactive).

On to GCACAUGCCAUACAACCAUTT against Fads1, for which the z-score is 0.655 (inactive).

For GGGAAAGUCGUUGAAAUUUTT against Stx18, the z-score was 0.941 (inactive).

For the sequence GGCUGAGUGAAUUGGGAAUTT against Olfr419, the z-score was 1.28 (inactive).

Consider GGCUCGAUUACUGAGUACATT against Bnip2, for which the z-score is 0.884 (inactive).

As to GCUGGCUGUUUCACUACAGTT against Tdh, the z-score is 3.19 (active).

As to GCACAAAAUUCACUGUUAGTT against Olfr112, the z-score was 0.965 (inactive).

For CCCAGAAUUAAACAUAGCUTT against Rrh, the z-score is 0.0181 (inactive).

Consider GGGCAAACUCUAGAGCUACTT against Pdgfrl, for which the z-score was -0.0578 (inactive).

Consider GGAAGUUGGUUAUACUCGUTT against Lins1, for which the z-score was 0.822 (inactive).

Take CCUGGCCAUGUCGAAAGAUTT against Pla2g6: the z-score was 0.716 (inactive).

As to GGAAUUAAAAGAGCUGGGCTT against Selenon, the z-score was 0.697 (inactive).

With GGCAACUUAAGUUUUACAGTT against Tmem170, the z-score is -0.898 (inactive).

Consider GCUUUUAAAGCAUGGGCAGTT against Alb, for which the z-score is 2.44 (active).

Regarding “GGACACUUUCAGACCUUAGTT against Ankrd27”, the z-score is -0.116 (inactive).

GGAAAGACCACCAAAUCCCTT against Dpy30: the z-score is 1.48 (inactive).

GGGCAGCUACGUCAUUAAGTT against Prkg2: the z-score is -0.442 (inactive).

Take GGUGUCCCUUAAUGUGUCCTT against Heg1: the z-score was 0.671 (inactive).

Regarding CCUACGUGAUCAACAAGCATT against Fxn, the z-score is 0.682 (inactive).

GGAUUGCCCUGUUGUGGUGTT against Snx17: the z-score was -0.227 (inactive).

On to GUCUGAGCGACUGUCUCCATT against Mef2b, for which the z-score is -2.17 (active).

With GCACAUCAACAUUGAUACUTT against Atp11c, the z-score is -0.0521 (inactive).

On to GGCAUCUUCGAAAAAUGAUTT against Reck, for which the z-score was -0.552 (inactive).

As to GGCUCUGCCAUUUUCCCUUTT against F12, the z-score is -1.24 (inactive).

In the case of GGCCAGAUAUUAUAAGAAATT against Gtdc1, the z-score is 0.332 (inactive).

For the sequence GGAAAGCUCAAUUGGUUCGTT against Nup85, the z-score was -2.27 (active).

In the case of CCCAUCCAAUGCUUAUGUGTT against Scg5, the z-score was -0.421 (inactive).

In the case of “ACCUGAAUUUGGUGACUGATT against Rdh18-ps”, the z-score is 0.368 (inactive).

For GCCAUGCACUAACUUGAAUTT against Adamts4, the z-score was -0.0391 (inactive).

On to CGAAAAUACGUCAAAGCUCTT against Abca8b, for which the z-score is -0.656 (inactive).

As for GCAGGCCAGAGUAGUCAUGTT against Them6, the z-score is 0.579 (inactive).

For the sequence GCUCUUCAUAACUCUUGCUTT against Olfr1392, the z-score is -0.288 (inactive).

As to CCCAAAACUCUAGCUACUATT against Olfr824, the z-score is -3.03 (active).

Regarding GCUUCAGUGGCUACUCUUGTT against H2-M2, the z-score was 0.63 (inactive).

For the sequence GCAAGGACUCUCAUGGUUGTT against Zfand1, the z-score was -0.0357 (inactive).

As to CCCAUGUUUAUGUUGCUGATT against Olfr467, the z-score was 0.251 (inactive).

GCGUGAACGGAUAAAAAAUTT against Figla: the z-score is 1.09 (inactive).

As for GGUCAGAAGGUGUGUUAUATT against Rad52, the z-score is 0.338 (inactive).

For the sequence CCAAUGAUGGAGCUGAAGCTT against Ranbp1, the z-score was -2.72 (active).

With CCGCAUGUUUGGAAAGGAUTT against Cabp4, the z-score was -0.484 (inactive).

For CGUUGAUGUGUAUUUAAACTT against Vopp1, the z-score was 0.704 (inactive).

As to GCCACAACCACCUGAACUUTT against Amigo1, the z-score was -0.854 (inactive).

GGACACAGAAAAAGUUGAATT against Tbc1d4: the z-score was -0.0174 (inactive).

GGAGCUUUUGGACCACUUGTT against Tmod1: the z-score was -0.892 (inactive).

GCAGCCUAUGGAAGAUCACTT against Tle4: the z-score is 2.8 (active).

In the case of GGCUCUAUCUUAAAAUAACTT against 4930542C12Rik, the z-score was 0.125 (inactive).

As to GCUAUAGCGCGGAAAUGGATT against Dclk3, the z-score was -0.531 (inactive).

Consider GCAUCGAAAAUCUUUCCAATT against Fibcd1, for which the z-score was 1.6 (inactive).

Consider GGCAGAGAAAUGGGCAAUGTT against Hcar1, for which the z-score is 2.12 (active).

On to CGUUGUGAGGUUAUACGACTT against Tbc1d20, for which the z-score was -0.862 (inactive).

As for CCUGUAAGAACCUUGCCUATT against Sytl3, the z-score is 0.733 (inactive).

With GGAAACCUGAUUAUCAUCATT against Olfr791, the z-score is -0.337 (inactive).

With GGUAGAGCUGCACUUUGGATT against Hddc3, the z-score was -1.43 (inactive).

Consider GGUUUUUCGAGUUUUUUCUTT against Msx1, for which the z-score is 1.06 (inactive).

For CCAGUGUUUGACUUGACCATT against Dpysl3, the z-score is 0.228 (inactive).

GGAUUAUAUGCCAAGUGAUTT against Phyh: the z-score was 0.179 (inactive).

As for GGUGAAUUUGAUUGAUGAGTT against Ccnl2, the z-score is -2.3 (active).

As for GAACCCUCAUGAGGGUUACTT against C1ql1, the z-score was 0.177 (inactive).

Turning to GGUCCUACAGGAGAAGAUCTT against Tekt2, the z-score was -2.09 (active).
